The values below come from PubChem BioAssay.

Calls of active or inactive are those of the source. Unless noted, how the calls were made is not given here.

In assay [1] the test system is Wnt5a (protein binding on small-molecule microarray). Kind of assay: Wnt5a binders on small-molecule microarray, primary screen, biophysical, 635/667 nm fluorescence (AID 1142).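 Further: fluorescence read at 667 nm with signal to noise per printed feature.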 Particulars: 635 nm fluorescence, higher = more signal.
The nature of assay [2]: cell viability in Huh7 cells, primary screen, cytotoxicity control for HCV replication inhibitor project, CellTiter-Glo luminescence, basal, 48 h (AID 1143).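 Further: Huh7 hepatoma cells carrying a hepatitis C replication reporter with no stimulus; test concentration not given here.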 The settings on record: Huh7 HCV replicon, higher = more signal, called active from +8 up or from −8 down.
The nature of assay [3]: P. aeruginosa biofilm formation inhibitors, primary screen, PAO1 strain, BacTiter-Glo luminescence, LB-PBS (AID 1144). The settings on record: 12 h, higher = more signal.
Assay [4] is described as follows: CREB reporter modulators without forskolin, primary screen, cell-based, PC12, CRE-LacZ reporter, unstimulated (AID 1145). The settings on record: no forskolin, luminescence, 4.5 h, higher = more signal, called active from +8 up or from −8 down.
The nature of assay [5]: CREB reporter modulators under forskolin, primary screen, cell-based, PC12, CRE-LacZ reporter, forskolin-stimulated (AID 1146).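 Further: PC12 cells with 6xCRE LacZ reporter stimulated by forskolin 10 µM; beta-galactosidase reporter signal reflecting CREB driven transcription.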 The settings on record: luminescence, 4.5 h, higher = more signal, called active from +8 up or from −8 down.
Assay [6] has as its target Streptavidin (Streptomyces avidinii) (UniProt P22629). Kind of assay: streptavidin binders on small-molecule microarray, primary screen, artefact control for SMM compound annotation, biophysical, 635/667 nm fluorescence (AID 1147).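 Further: signal reflects streptavidin binding to arrayed compounds as a control protein.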 The settings on record: streptavidin binding, higher = more signal.
Assay [7] in a line: small-molecule binders of probe aInhba, primary screen, biochemical, small-molecule microarray, 635/667 nm fluorescence (AID 1148).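 Further: score merges 667nm spot fluorescence with signal-to-noise for antibody binding to printed compounds.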 Particulars: higher = more signal.
The target in assay [8] is Torsin-1A (Homo sapiens) (UniProt O14656). Kind of assay: torsin A binders from cell lysate, primary screen, small-molecule microarray, wild-type, 635/667 nm (AID 1149). The settings on record: COS7 hTOR1A-WT lysate, 635 nm fluorescence, higher = more signal.
Assay [9] shares this target. Kind of assay: small-molecule binders of mutant TOR1A in lysate, primary screen, cell lysate, small-molecule microarray, COS7 lysate, 635/667 nm fluorescence (AID 1150).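 Further: score pools 667 nm emission and signal to noise measuring lysate protein binding.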 The settings on record: COS7 hTOR1A mutant lysate, 635 nm fluorescence, higher = more signal.
Assay [10] has as its system Sonic hedgehog protein (Shh). Put plainly: small-molecule binders of Shh protein, primary screen, biochemical, small-molecule microarray, 635/667 nm fluorescence (AID 1151).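 Further: Shh protein binding to compounds spotted on small-molecule microarray slides; score combines spot fluorescence intensity with signal-to-noise across triplicate slides.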 The settings on record: small-molecule microarray binding, 635 nm fluorescence; higher = more signal.
A short description of assay [11]: E. coli DRC41 culture turbidity changes, primary screen, E. coli filamentation inducer project, strain DRC41, OD650, 48 h (AID 1152).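 Further: E. coli MC1000 strain DRC41 lacking acrAB efflux pump and sulA.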 The settings on record: E. coli DRC41 (acrAB sulA), higher = more signal, called active from +8 up or from −8 down.
Assay [12] is described as follows: small-molecule binders of probe aLefty1, primary screen, biochemical, small-molecule microarray, 635/667 nm fluorescence (AID 1153).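 Further: score merges spot fluorescence with signal-to-noise ratio from the scanned slide images.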 The settings on record: higher = more signal.
A short description of assay [13]: PSAC antagonists in infected red cells, primary screen, cell-based, P. falciparum Indochina, OD700, 1 h (AID 1154). The settings on record: P. falciparum Indochina infected RBC osmotic lysis, higher = more signal, called active from +8 up or from −8 down.
Assay [14] is described as follows: PSAC antagonists in infected red cells, primary screen, cell-based, P. falciparum Indochina, OD700, 2 h (AID 1155).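 Further: lysis reports solute entry through the parasite surface anion channel PSAC; channel blockers reduce lysis of infected cells.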 Particulars: P. falciparum Indochina infected erythrocytes, osmotic lysis OD700; higher = more signal, called active from +8 up or from −8 down.
The nature of assay [15]: osmotic lysis modulators in infected erythrocytes, primary screen, PSAC antagonist project, cell-based, P. falciparum Indochina, OD700, 3 h (AID 1156). Particulars: higher = more signal, called active from +8 up or from −8 down.
Assay [16] is described as follows: PSAC antagonists in infected red cells, primary screen, cell-based, P. falciparum Indochina, OD700, 18 h (AID 1157). The settings on record: P. falciparum Indochina infected erythrocytes, osmotic lysis OD700, 18 h; higher = more signal, called active from +8 up or from −8 down.
Assay [17] in a line: modulators of S6 phosphorylation in cells, primary screen, cell-based, A549, cytoblot, luminescence, serum-stimulated (AID 1158).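 Further: serum-stimulated A549 lung adenocarcinoma cells; signal is phosphorylated S6 detected by cytoblot immunostaining with HRP secondary.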 Particulars: A549 phospho-S6 cytoblot, 5 h, higher = more signal.
Assay [18] deals with NADPH oxidase 2 (Homo sapiens) (UniProt P04839). Kind of assay: NOX2-dependent H2O2 signal modulators, primary screen, NOX inhibitor project, cell-based, HEK293-NOX2, PMA-stimulated, Amplex Red fluorescence (AID 1159). Further: test concentration not given here. Particulars: 45 min, higher = more signal, called active from +8 up or from −8 down.
Assay [19] deals with NADPH oxidase 4 (Homo sapiens) (UniProt Q9NPH5). Kind of assay: NOX4-dependent H2O2 signal modulators, primary screen, NOX inhibitor project, cell-based, HEK293-NOX4, tetracycline-induced, Amplex Red fluorescence (AID 1160). The settings on record: 45 min, higher = more signal, called active from +8 up or from −8 down.
Assay [20] concerns the target NADPH oxidase 5 (Homo sapiens) (UniProt Q96PH1). Put plainly: NOX5-dependent H2O2 signal modulators, primary screen, NOX inhibitor project, cell-based, HEK293-NOX5, Amplex Red fluorescence (AID 1161). The settings on record: HEK293-NOX5, ionomycin, 45 min, higher = more signal.

Chain of Streptavidin (Streptomyces avidinii) (P22629 whole entry, looked up): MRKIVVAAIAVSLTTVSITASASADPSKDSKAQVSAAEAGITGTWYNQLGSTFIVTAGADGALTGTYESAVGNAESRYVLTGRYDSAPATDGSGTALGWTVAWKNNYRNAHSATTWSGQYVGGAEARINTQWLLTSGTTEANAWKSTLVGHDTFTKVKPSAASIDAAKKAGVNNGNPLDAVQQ
Chain of Torsin-1A (Homo sapiens) (O14656 whole entry, looked up): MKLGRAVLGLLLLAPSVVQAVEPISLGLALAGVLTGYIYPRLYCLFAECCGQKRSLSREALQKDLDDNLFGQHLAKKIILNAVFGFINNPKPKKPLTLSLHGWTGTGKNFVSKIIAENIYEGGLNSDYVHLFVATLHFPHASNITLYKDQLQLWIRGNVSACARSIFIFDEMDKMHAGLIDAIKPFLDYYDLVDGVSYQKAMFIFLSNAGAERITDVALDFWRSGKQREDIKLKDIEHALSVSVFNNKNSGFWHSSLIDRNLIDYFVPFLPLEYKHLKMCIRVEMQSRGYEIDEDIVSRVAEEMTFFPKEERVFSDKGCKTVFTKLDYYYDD
Chain of NADPH oxidase 4 (Homo sapiens) (Q9NPH5 whole entry, looked up): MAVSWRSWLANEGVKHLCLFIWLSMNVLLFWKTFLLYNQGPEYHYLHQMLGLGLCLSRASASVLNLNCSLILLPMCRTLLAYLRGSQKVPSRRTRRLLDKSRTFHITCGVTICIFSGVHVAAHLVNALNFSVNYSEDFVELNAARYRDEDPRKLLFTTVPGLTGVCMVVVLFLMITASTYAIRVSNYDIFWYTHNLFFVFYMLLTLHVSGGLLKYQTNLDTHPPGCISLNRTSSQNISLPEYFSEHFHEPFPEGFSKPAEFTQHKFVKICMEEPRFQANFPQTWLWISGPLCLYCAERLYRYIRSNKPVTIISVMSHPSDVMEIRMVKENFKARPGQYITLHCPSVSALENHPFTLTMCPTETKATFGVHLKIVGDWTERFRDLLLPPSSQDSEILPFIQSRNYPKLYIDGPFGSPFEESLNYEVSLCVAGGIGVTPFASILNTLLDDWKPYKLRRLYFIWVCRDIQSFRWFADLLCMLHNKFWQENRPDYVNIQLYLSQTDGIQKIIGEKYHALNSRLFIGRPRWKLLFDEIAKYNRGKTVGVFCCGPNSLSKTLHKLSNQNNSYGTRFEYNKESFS
Chain of NADPH oxidase 5 (Homo sapiens) (Q96PH1 whole entry, looked up): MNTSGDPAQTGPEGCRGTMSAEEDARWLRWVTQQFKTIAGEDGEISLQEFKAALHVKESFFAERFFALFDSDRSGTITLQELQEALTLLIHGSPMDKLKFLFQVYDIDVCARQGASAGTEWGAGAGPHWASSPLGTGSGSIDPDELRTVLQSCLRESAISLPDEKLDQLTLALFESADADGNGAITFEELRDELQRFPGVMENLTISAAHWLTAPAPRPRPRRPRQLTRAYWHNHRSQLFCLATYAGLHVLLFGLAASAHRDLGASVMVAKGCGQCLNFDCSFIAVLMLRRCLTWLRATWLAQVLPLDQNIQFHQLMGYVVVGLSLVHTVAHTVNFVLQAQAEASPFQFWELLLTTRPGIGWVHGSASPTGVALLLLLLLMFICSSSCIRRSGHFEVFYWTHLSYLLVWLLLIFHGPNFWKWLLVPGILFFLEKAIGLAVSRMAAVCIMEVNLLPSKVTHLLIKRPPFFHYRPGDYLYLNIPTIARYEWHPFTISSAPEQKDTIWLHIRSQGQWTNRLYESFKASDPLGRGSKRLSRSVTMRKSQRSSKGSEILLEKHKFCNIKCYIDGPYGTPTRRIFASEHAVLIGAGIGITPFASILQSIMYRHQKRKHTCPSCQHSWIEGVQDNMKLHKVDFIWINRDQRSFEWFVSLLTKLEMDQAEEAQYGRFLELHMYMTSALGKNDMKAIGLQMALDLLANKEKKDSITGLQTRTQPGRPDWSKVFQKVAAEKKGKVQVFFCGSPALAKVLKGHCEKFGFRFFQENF
Chain of NADPH oxidase 2 (Homo sapiens) (P04839 whole entry, looked up): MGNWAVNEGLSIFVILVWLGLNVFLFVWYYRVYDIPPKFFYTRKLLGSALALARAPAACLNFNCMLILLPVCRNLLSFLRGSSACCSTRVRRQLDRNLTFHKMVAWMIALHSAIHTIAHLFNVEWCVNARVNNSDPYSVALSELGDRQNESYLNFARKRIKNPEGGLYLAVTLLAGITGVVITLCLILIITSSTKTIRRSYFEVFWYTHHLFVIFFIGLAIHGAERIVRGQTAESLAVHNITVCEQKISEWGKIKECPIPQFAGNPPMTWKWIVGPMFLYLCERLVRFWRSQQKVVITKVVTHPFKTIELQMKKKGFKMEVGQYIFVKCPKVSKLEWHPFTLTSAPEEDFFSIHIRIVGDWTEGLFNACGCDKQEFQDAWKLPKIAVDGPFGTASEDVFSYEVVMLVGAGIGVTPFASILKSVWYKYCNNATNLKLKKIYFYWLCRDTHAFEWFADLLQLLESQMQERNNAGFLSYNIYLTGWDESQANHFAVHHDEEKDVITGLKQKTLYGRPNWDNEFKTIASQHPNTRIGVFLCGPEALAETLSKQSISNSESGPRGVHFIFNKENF

As to `CC[C@@H]1C=C(C(=O)O)[C@H](c2ccc(C#N)cc2)N1S(=O)(=O)c1ccc(C)cc1`, the composite z-score is 0.413 in assay [1]; 0.569 in assay [6]; -0.157 in assay [7]; 1.26 with Torsin-1A (Homo sapiens) [8]; 1.65 with Torsin-1A (Homo sapiens) [9]; 0.0698 in [10]. The compound further showed a composite z-score in [12] of 0.276. Moreover, the z-score was -0.857 (inactive) in assay [2]; 0.24 (inactive) in assay [3]; -0.975 (inactive) in assay [4]; -0.397 (inactive) in [5]; -0.29 (inactive) in [11]; 1.48 (inactive) in [13]. The z-score in [14] was 0.544 (inactive); in assay [15], -0.158 (inactive); in assay [16], 0.192 (inactive); in assay [17] it was -0.436; in [18], 0.452 (inactive); in [19], -0.156 (inactive). This compound had a z-score in assay [20] of -0.848.
With `O=C(c1ccccc1)N1C(=O)[C@]2(Cc3ccccc31)N=C(c1ccc(OCCCO)cc1)O[C@@H]2c1ccccc1`, the composite z-score in assay [1] is 1.09; in assay [6], 0.431; in [7], -0.0361; in the assay with Torsin-1A (Homo sapiens) [8], 0.357; with Torsin-1A (Homo sapiens) [9], 0.562; in [10] it was 2.09. The compound further had a composite z-score in assay [12] of 0.297. The z-score is -5.16 (inactive) in assay [2]; -0.378 (inactive) in assay [3]; 2.67 (inactive) in assay [4]; 2.1 (inactive) in [5]; -0.857 (inactive) in assay [11]; 21.9 (active) in assay [13]. Further, the z-score in assay [14] was 8.53 (active); in assay [15], 0.0521 (inactive); in [16], 1.35 (inactive); in [17], -0.203; in assay [18] it was 0.491 (inactive); in assay [19], -0.703 (inactive). Moreover, in [20], the z-score is -1.77.
In the case of `CCCC=C(CCC)[C@@H](NC(=O)C(C)(C)C)c1ccc(C(=O)OC)cc1`, the composite z-score in assay [1] is 0.0146; in [6], 1.69; in [7], 0.127; with Torsin-1A (Homo sapiens) [8], -0.0649; in the assay with Torsin-1A (Homo sapiens) [9] it was 0.123; in assay [10], -0.824. Moreover, in assay [12], the composite z-score was determined as 0.666. Moreover, the z-score in assay [2] was -2.97 (inactive); in assay [3], -0.168 (inactive); in [4], -0.379 (inactive); in [5], -0.744 (inactive); in assay [11] it was -1.31 (inactive); in assay [13], 0.494 (inactive). The z-score in assay [14] is 0.889 (inactive); in assay [15], -1.28 (inactive); in assay [16], 1.21 (inactive); in assay [17], 0.0791; in [18] it was -0.129 (inactive); in assay [19], 0.624 (inactive). Moreover, in [20], the z-score stood at 2.5.
With `CCCN1C(=O)[C@]2(Cc3ccccc31)N=C(c1ccc(OCCCO)cc1)O[C@@H]2c1ccccc1`, the composite z-score is 0.489 in [1]; 0.899 in assay [6]; -0.0087 in assay [7]; 0.738 with Torsin-1A (Homo sapiens) [8]; 0.423 with Torsin-1A (Homo sapiens) [9]; 1.12 in [10]. The composite z-score in assay [12] was 0.643. For the same compound, the z-score in [2] was -5.07 (inactive); in [3], -2.3 (inactive); in assay [4], 0.344 (inactive); in assay [5], -0.647 (inactive); in assay [11], -0.753 (inactive); in assay [13] it was 30.9 (active). Also, the z-score in assay [14] is 25.5 (active); in assay [15] it was 3.13 (inactive); in [16] it was 2.19 (inactive); in assay [17] it was 0.117; in [18], -3 (inactive); in [19] it was -0.843 (inactive). The z-score in [20] is -1.8.
As to `CCOC(=O)C[C@H]1[C@H](OC(=O)Cc2ccc3c(c2)OCO3)[C@@H](NC(=O)c2ccc3ccccc3n2)c2cc(OCCCO)ccc2N1C(=O)c1ccccc1`, the composite z-score in assay [1] amounted to 0.151; in assay [6], 0.386; in assay [7], 0.0074; with Torsin-1A (Homo sapiens) [8], 0.526; with Torsin-1A (Homo sapiens) [9], 0.302; in assay [10], 0.826. Moreover, the composite z-score in assay [12] stood at 0.101. Further, the z-score in assay [2] is -0.301 (inactive); in [3], -0.283 (inactive); in [4] it was 7.23 (inactive); in [5], 0.613 (inactive); in [11], 1.43 (inactive); in assay [13], 8.88 (active). Besides, the z-score in [14] was 1.32 (inactive); in [15], -0.576 (inactive); in assay [16], 0.308 (inactive); in assay [17], -0.246; in [18], -1.88 (inactive); in assay [19], 0.521 (inactive). This compound yielded a z-score in assay [20] of -2.
For `COc1ccc([Si](C)(C)[C@@H]2[C@@H](CC(=O)N(CCO)Cc3ccccc3)O[C@]3(C(=O)N(Cc4cccc(N5CCCCC5=O)c4)c4ccccc43)[C@H]2C)cc1`, the composite z-score in [1] is 0.585; in [6], -0.402; in assay [7], 0.187; with Torsin-1A (Homo sapiens) [8], 0.961; in the assay with Torsin-1A (Homo sapiens) [9], 0.706; in assay [10] it was 2.06. In assay [12], this compound had a composite z-score of 0.527. Moreover, the z-score in [2] was -4.76 (inactive); in assay [3], -0.952 (inactive); in assay [4] it was 0.716 (inactive); in assay [5] it was 0.708 (inactive); in assay [11], 0.152 (inactive); in [13], 4.33 (inactive). Also, the z-score in assay [14] was 1.85 (inactive); in assay [15], 0.422 (inactive); in assay [16], 1.14 (inactive); in [17], 1.19; in assay [18], 0.609 (inactive); in [19], 1.28 (inactive). The same compound gave a z-score in assay [20] of 3.58.
For the compound `COCC(=C=CC[C@H](O)c1ccc(CO)o1)CCO`, the composite z-score in assay [1] is 0.181; in assay [6], 0.141; in assay [7], -0.003; with Torsin-1A (Homo sapiens) [8], 0.494; with Torsin-1A (Homo sapiens) [9], 0.246; in [10], 1.99. Further, the composite z-score in assay [12] was -0.198. For the same compound, the z-score in assay [2] was -0.25 (inactive); in [3], 0.308 (inactive); in assay [4] it was 1.51 (inactive); in assay [5], -0.255 (inactive); in assay [11], -0.434 (inactive); in [13], 0.811 (inactive). The z-score in [14] was 0.0508 (inactive); in assay [15] it was -0.148 (inactive); in assay [16], -0.159 (inactive); in assay [17] it was -0.992; in assay [18], 0.249 (inactive); in [19], -0.177 (inactive). For the same compound, in assay [20], the z-score was -0.224.
Consider `C=CCC(OC(C)=O)[C@@H]1[C@@H](N(Cc2cccc3ccccc23)C(=O)Cc2ccc(OC)cc2)c2cc(OCCCO)ccc2N1C(=O)c1ccc(-c2ccccc2)cc1` (stereo not given in full), for which the composite z-score was -0.213 in [1]; 0.107 in assay [6]; -0.0762 in assay [7]; -0.452 in the assay with Torsin-1A (Homo sapiens) [8]; 0.0437 with Torsin-1A (Homo sapiens) [9]; 0.112 in assay [10]. In addition, in assay [12], the composite z-score was 0.0429. Moreover, the z-score is -1.22 (inactive) in assay [2]; 1.16 (inactive) in assay [3]; 0.106 (inactive) in assay [4]; -0.375 (inactive) in assay [5]; -0.62 (inactive) in assay [11]; 0.0926 (inactive) in [13]. The z-score in [14] is 0.299 (inactive); in assay [15], -0.278 (inactive); in assay [16], 0.263 (inactive); in assay [17], 0.0614; in assay [18] it was -1.33 (inactive); in assay [19], -0.257 (inactive). In [20], this compound yielded a z-score of -1.21.
